Data from PubChem BioAssay AID488922 (Johns Hopkins Ion Channel Center, 2010).
About 3,800 (1.2%) of roughly 310,000 compounds were called active.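 How the source made its calls: active means ratio B-score over 3 SD below the library mean, with starting fluorescence within 5 SD of its mean; inactive means the rest, inconclusive results apart.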 Shown is part of a subset that was picked to be rich in actives.

biological target: Potassium channel subfamily K member 9 (Homo sapiens) (UniProt Q9NPC2); assay: KCNK9 potassium channel inhibitors, primary screen, HEK293 cells, thallium flux (AID 488922); settings: HEK293 KCNK9, FluxOR thallium flux fluorescence, at 10 µM; hits give low values;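 on B-score: negative B-score means less thallium flux so channel inhibition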
Sequence (Q9NPC2 whole entry, looked up): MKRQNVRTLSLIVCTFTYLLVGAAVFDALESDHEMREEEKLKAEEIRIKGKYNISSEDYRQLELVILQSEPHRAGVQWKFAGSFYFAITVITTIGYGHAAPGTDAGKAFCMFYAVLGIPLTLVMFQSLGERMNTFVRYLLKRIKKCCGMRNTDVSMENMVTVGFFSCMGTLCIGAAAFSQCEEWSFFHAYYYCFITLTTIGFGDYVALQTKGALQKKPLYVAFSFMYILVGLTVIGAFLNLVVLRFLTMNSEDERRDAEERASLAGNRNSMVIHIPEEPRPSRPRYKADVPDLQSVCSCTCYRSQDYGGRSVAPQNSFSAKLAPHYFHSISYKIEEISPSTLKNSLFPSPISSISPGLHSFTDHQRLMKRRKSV

Row | SMILES | B-score
1 | Cc1cc(=O)[nH]c(N/N=C/c2c(C)nn(-c3ccccc3Cl)c2Cl)n1 | -6.92 (active)
2 | O=C(CN(c1ccccc1)S(=O)(=O)c1ccc(Cl)cc1)Nc1ccccc1C(=O)N1CCCC1 | inactive
3 | OCCCNc1nc(-c2ccccc2)c2cc(Cl)ccc2n1 | inactive
4 | COc1ccc(C2Nc3ccccc3C(=O)N2c2ccc(F)cc2)cc1Cn1nnc2ccccc21 (stereo not given) | inactive
5 | O=C(Cc1ccccc1)NCc1ccc(F)cc1 | inactive
6 | CC1Cc2ccccc2N1C(=O)c1cc2sccc2n1Cc1ccccc1 (stereo not given) | inactive
7 | O=C(COC(=O)c1cccc(Br)c1)Nc1cccc2c1C(=O)c1ccccc1C2=O | inactive
8 | COc1ccc(C(C)=O)cc1COc1ccc(Cl)c(C)c1 | -10.5 (active)
9 | COC(=O)c1c(NC(=O)C(=O)N2CCCCC2)sc2c1CC(C)(C)OC2 | inactive
10 | O=C(Nn1c(-c2ccc(Cl)cc2)nc2ccccc2c1=O)c1cccnc1Cl | inactive
11 | CC(=O)Nc1ccc(/C=N/Nc2ccc(C(=O)c3c(C)cc4ccccn34)cc2[N+](=O)[O-])cc1 | inactive
12 | CCCC1NC(=S)NC(C)=C1C(C)=O (stereo not given) | inactive
13 | CCSC1=NCCN1C(=O)c1ccc(S(=O)(=O)N(CC)CC)cc1 | inactive
14 | COc1ccc(C(=O)NC2(C(F)(F)F)NC(=O)N(CCCc3ccccc3)C2=O)c(OC)c1OC (stereo not given) | inactive
15 | O=C(OCCOCn1cc(Br)c(=O)[nH]c1=O)c1ccccc1 | inactive
16 | CS(=O)(=O)N(CC(=O)Nc1ccc(Cl)c(Cl)c1)C1CCCCC1 | -7.01 (active)
17 | COc1cc(NC(=O)Nc2ccc(C)cc2)cc([N+](=O)[O-])c1 | inactive
18 | COc1ccc(OC)c(C(=O)c2coc3ccc(O)c(CN4CCOCC4)c23)c1 | inactive
19 | O=C1c2ccccc2S(=O)(=O)N1CC(O)Cn1c2ccccc2c2ccccc21 (stereo not given) | -10.9 (active)
20 | COc1cccc(CNS(=O)(=O)c2ccc3c(c2)CC(C)N3C(=O)C2CCC2)c1 (stereo not given) | inactive
21 | Cc1ccccc1NC(=S)NNC(=O)c1cccc(Br)c1 | inactive
22 | CCOCN(C(=O)Cn1c(C(C)O)nc2ccccc21)c1c(C)cccc1CC (stereo not given) | inactive
23 | COc1cccc(CNCCc2c[nH]c3ccccc23)c1OCc1ccccc1F | -8.25 (active)
24 | Cc1cc(C)c(SCCc2ccncc2)c(C)c1 | inactive
25 | c1n[nH]c(NCc2ccc3c(c2)OCO3)n1 | inactive
26 | COc1ccc(CCn2nnnc2C(c2ccccc2)N2CCN(C)CC2)cc1OC (stereo not given) | inactive
27 | CCN(CC)CC1(O)CCN(C(=O)c2ccc(Cl)c(Cl)c2)CC1 | inactive
28 | O=C(NCc1ccncc1)c1ccc(NS(=O)(=O)c2cccc([N+](=O)[O-])c2)cc1 | inactive
29 | O=C(O)c1ccccc1C(=O)Nc1ccccc1[N+](=O)[O-] | inactive
30 | COc1ccccc1-c1nnc(-c2ccc(F)cc2)o1 | inactive
